VLA-4 inh: inhibition in human VLA-4 binding assay, primary screen, VLA-4 allosteric modulator project, MLPCN library, flow cytometry, VLA-4 expressing cells | Integrin alpha-4 (Homo sapiens), P13612 | ligand binding flow cytometry | inhibition, % (about 7 µM as worked out from the volumes in the protocol) | actives 0.2% (n = 330,000) | AID 2557, 2010; in the data active = inhibition above about 50%
pCIP destab: p/CIP-EGFP fusion destabilizers, primary screen, fluorescence, F442A cells. Q05BA5. decrease of EGFP signal, % at 10 µM. 16 h. actives 0.01% (n = 290,000);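 active = EGFP signal decrease of at least 30% at 10 µM or well 3 SD below plate mean, unless failing retest; inactive = the rest, including hits failing retest or dose response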
GASC-1 inh: inhibitors of GASC-1 histone demethylase, primary screen, biochemical, fluorescence, DELFIA europium; Lysine-specific demethylase 4C (Homo sapiens), Q9H3R0; GST-JMJD2C(1-420) H3K9me3 demethylation; inhibition, % at 2.35 µM; actives 0.069% (n = 330,000);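 active = more than half of a compound's replicate wells show inhibition beyond 50%, single wells judged on their own value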;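 also: signal counts dimethyl H3K9 product captured on neutravidin plate; 0% = median of DMSO wells and 100% = 0.3 times that DMSO median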
GPR7 antagonist: GPR7 receptor antagonists, primary screen, cell-based, fluorescence, single concentration | Neuropeptides B/W receptor type 1 (Homo sapiens), P48145 | inhibition, % at 4.4 µM | GPR7-expressing cells, fluorescence antagonist assay | actives 1.1% (n = 290,000); in the data active = inhibition above about 16%, passing the limit was not always enough;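 also: cells stimulated with the agonist NPW; 0% = agonist with vehicle and 100% = vehicle without agonist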
Target sequence (P48145 whole entry, looked up): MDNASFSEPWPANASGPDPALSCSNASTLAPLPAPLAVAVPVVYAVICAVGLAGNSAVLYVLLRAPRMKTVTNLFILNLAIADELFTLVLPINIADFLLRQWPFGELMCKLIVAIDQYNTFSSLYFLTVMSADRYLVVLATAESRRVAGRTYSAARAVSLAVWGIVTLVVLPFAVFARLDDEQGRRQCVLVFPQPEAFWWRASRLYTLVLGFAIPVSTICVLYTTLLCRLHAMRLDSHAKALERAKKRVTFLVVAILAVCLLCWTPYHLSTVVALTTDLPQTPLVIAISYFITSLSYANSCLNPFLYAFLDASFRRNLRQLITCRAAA
VLA-4 mod pick: retest of VLA-4 allosteric modulators, confirmation, cell-based, cherry-picked plates, U937, HUTS-21 LIBS antibody; shares compounds with VLA-4 inh; AID 2813, 2010; U937 cells, HUTS-21 LIBS mAb binding, flow cytometry; LDV ligand present at threefold Kd; inhibition, % at 6.7 µM; actives 2% (n = 1,300); in the data active = inhibition above about 40%;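 also: 0% = ligand without compound and 100% = no ligand background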
Numbers without * were called inactive. Hits are enriched below; roughly 1.2% of the tested compounds scored in any of these assays.

What do the screens show for `COc1ccc(C)cc1N(CC(=O)NCCN1CCOCC1)S(=O)(=O)c1ccccc1`?
VLA-4 inh: 0.8; GASC-1 inh: 8.2

What do the screens show for `CC(=O)c1ccc2c(c1)N(CCCN1CCC(CCO)CC1)c1ccccc1S2`?
VLA-4 inh: 32.4

What do the screens show for `O=C(c1ccc(CN2CCc3ccccc3C2)cc1)N1CCN(c2ccccc2)CC1`?
VLA-4 inh: 46.5; pCIP destab: -8.6; GASC-1 inh: -5.8; GPR7 antagonist: -7.7; VLA-4 mod pick: -6.9

Results for CC(=O)NS(=O)(=O)c1ccc(NC(=O)[C@@H]2CCCN2S(=O)(=O)c2ccc(Cl)cc2)cc1 ?
VLA-4 inh: -1.8; GASC-1 inh: 12.0

What do the screens show for `O=C(c1cccc(NC2=NC3CS(=O)(=O)CC3S2)c1)N1CCN(c2cccc(Cl)c2)CC1` (stereo not drawn)?
VLA-4 inh: 9.8; pCIP destab: -6.3; GASC-1 inh: 1.9; GPR7 antagonist: -5.8; VLA-4 mod pick: inactive

Results for COc1cccc(N2CCN(c3ncnc4c3[nH]c3ccccc34)CC2C)c1 (stereo not drawn) ?
VLA-4 inh: -13.8; pCIP destab: -6.4; GASC-1 inh: -8.7; GPR7 antagonist: -1.0

What do the screens show for `CCOC(=O)C1(Cc2cccc(Cl)c2)CCCN(C(=O)C(C)(C)C)C1` (stereo not drawn)?
VLA-4 inh: 0.6; pCIP destab: -7.6; GASC-1 inh: -2.3; GPR7 antagonist: 17.1

Results for COc1ccc(C(=O)C(/C=N/O)=N/Nc2ccc(F)cc2)cc1 ?
VLA-4 inh: -9.5; pCIP destab: -1.9; GASC-1 inh: 13.3; GPR7 antagonist: -18.2

Results for O=C(Nc1ccccc1)c1cccc(C(F)(F)F)c1 ?
VLA-4 inh: 4.3; pCIP destab: -6.4; GASC-1 inh: 3.3; GPR7 antagonist: 5.1

Results for CCCc1ccc(OCc2ccc(C(=O)NCc3cccnc3)o2)c(OC)c1 ?
VLA-4 inh: 55.8*; pCIP destab: -8.3; GASC-1 inh: -20.5; GPR7 antagonist: -9.0; VLA-4 mod pick: 8.4

Results for COC(=O)COc1ccsc1C(=O)OC ?
VLA-4 inh: 12.3; pCIP destab: -8.1; GASC-1 inh: -0.8; GPR7 antagonist: -1.5

What do the screens show for `CC(=O)c1ccc(NS(=O)(=O)c2ccccc2)cc1`?
VLA-4 inh: -12.8; pCIP destab: 0.6; GASC-1 inh: -1.4; GPR7 antagonist: 10.6

Results for Fc1ccccc1Nc1ncnc2c1nnn2Cc1ccccc1 ?
VLA-4 inh: -9.8; pCIP destab: -6.0; GASC-1 inh: -0.3; GPR7 antagonist: 33.6

Results for Cc1ccc(S(=O)(=O)N(C)C)cc1NC(=O)c1cc(S(=O)(=O)N2CCCCC2)ccc1N1CCOCC1 ?
VLA-4 mod pick: 0.0

Results for CCCC[C@@H]1C=C(C(=O)O)[C@H](c2ccc(CC)cc2)N1S(=O)(=O)c1ccc(C)cc1 ?
VLA-4 inh: -9.9; VLA-4 mod pick: 2.1

How did Cc1nc2sc(C(=O)Nc3ccccc3Cc3ccccc3)c(C)c2c(=O)[nH]1 do in these assays?
VLA-4 inh: -1.2; pCIP destab: -15.2; GASC-1 inh: 7.0; GPR7 antagonist: -4.8

What do the screens show for `CC(=O)c1cccc(NC(=O)CNC(=O)c2sc3ccccc3c2Cl)c1`?
VLA-4 inh: -24.0; GASC-1 inh: -19.5

How did COC(=O)c1ccc(C)c(NC(=O)CCCN2C(=O)NC(C)(C)C2=O)c1 do in these assays?
VLA-4 inh: -1.5; GASC-1 inh: -24.1

What do the screens show for `Cc1ccc(Nc2ccc(NCc3ccccc3)nn2)cc1C`?
VLA-4 inh: 10.6; pCIP destab: 4.8; GASC-1 inh: -8.8; GPR7 antagonist: 3.6

How did CCOC(=O)c1ccccc1NC(=O)c1cn(CC)c2nc(C)ccc2c1=O do in these assays?
VLA-4 inh: -0.5; GASC-1 inh: -27.4

Results for CCOC(=O)Cc1csc(NC(=O)CCCCCN2C(=O)c3ccccc3C2=O)n1 ?
VLA-4 inh: -12.7; pCIP destab: -12.0; GASC-1 inh: -3.1; GPR7 antagonist: -9.9

Results for COc1ccccc1/C=C1\N=C(C(C)(C)C)OC1=O ?
VLA-4 inh: 4.3; pCIP destab: -8.6; GASC-1 inh: 15.9; GPR7 antagonist: 3.5

High-throughput results deposited in PubChem by several laboratories.
